# Screening results as filed in PubChem.
# PvdQ inh – P. aeruginosa PvdQ acylase inhibitors, primary screen, biochemical, fluorescence, plate reader and imaging, single point; 340,000 tested, 0.063% active; inhibition, % at 10 µM; PvdQ acylase [Pseudomonas aeruginosa LESB58]; purified PvdQ acylase; in the data active = inhibition above about 30%, passing the limit was not always enough;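 also: 0% = vehicle neutral wells and 100% = reference inhibitor wells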
# PGC1a acetyl inh – inhibitors of PGC1a acetylation signal, primary screen, cell-based, U2OS, AlphaScreen, inhibitor mode; inhibition, % at 15.6 µM; 350,000 tested, 0.17% active; AlphaScreen anti-acetyl-lysine; with virally co-expressed GCN5 acetyltransferase; AID 651687, 2012;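 active = every replicate shows inhibition of at least 40%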;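 also: 0% = neutral control wells and 100% = positive control wells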
# DENV2 CPE – inhibitors of DENV2 cytopathic effect, primary screen, cell-based, plate reader, single concentration | DENV2-infected cells, cytopathic effect rescue | 350,000 tested, 1.7% active | AID 651640, 2012 | CPE inhibition, % at 9.99 µM; in the data active = CPE inhibition above about 20%, passing the limit was not always enough; tested in BHK-21 cells;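 also: 0% = median of neutral control wells and 100% = median of positive control wells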
# miR122 inh – miR-122 Renilla sensor signal increase in Huh7, primary screen, miR-122 inhibitor project, cell-based, single point, plate reader; Huh7 miR-122 Renilla luciferase sensor, 48 h; neutral wells = 0, positive control = 100; activation (reporter increase), % at 12.5 µM; 340,000 tested, 0.3% active; AID 602342, 2012;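 active = mean replicate activation score at least 90 and every replicate individually at or above 90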;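 also: higher luciferase means less miR-122 activity so hits act as miR-122 inhibitors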
# Statin myotox sup – suppressors of statin myotoxicity in C2C12 myotubes, primary screen, cell-based, single point, plate reader. AID 602340, 2012. 330,000 tested, 0.78% active. C2C12 myotubes + simvastatin, ATP luminescence, 48 h; scaled: DMSO 0, geranylgeraniol control 100. rescue of ATP level, % at 7.49 µM;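 active = mean ATP rescue above about 67%, or every replicate alone reaching that limit, limit read from the data, passing the limit was not always enough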;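 also: myotubes were challenged with 10 µM simvastatin during compound exposure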
# Active calls of the source: *; ? = inconclusive; nt = no result shown; [ ] = another dose, or the depositor's remark. Compounds with a hit are over-represented: about 2.2% of the library has one in this group of screens.
SMILES,PvdQ inh,PGC1a acetyl inh,DENV2 CPE,miR122 inh,Statin myotox sup
CCN1CCN(c2ccc(NC(=O)Cc3ccccc3)cc2)CC1,-12.9,1.5,nt,31.0,104.5*
O=C(Nc1ccccc1F)N[C@@H]1CC[C@H](CCNC(=O)C2CCCC2)O[C@H]1CO,nt,-0.5,26.0*,-9.1[16.7 µM],-2.3
O=S(=O)(/C=C/c1ccccc1)N1CCc2ccccc2C1,-16.2,-22.8,9.3,nt,25.4
CCCC#Cc1ccc([C@H]2[C@@H](CO)N3C(=O)CN(C(=O)CN4CCOCC4)C[C@H]23)cc1,nt,1.8,2.6,nt,nt
Cc1cccc(/C=C(\c2nc3ccccc3[nH]2)S(=O)(=O)c2ccccc2)c1,-5.0,8.4,12.3,-0.7,77.9*
Cc1noc(C)c1NC(=O)N(C)C[C@@H]1Oc2ccc(NC(=O)NC3CCCCC3)cc2C(=O)N([C@@H](C)CO)C[C@H]1C,nt,2.5,8.5,-4.2[16.7 µM],-7.5
CO[C@@H]1CN(C)C(=O)c2ccc(NC(=O)c3ccccc3)cc2OC[C@@H](C)N(C(=O)C2CC2)C[C@H]1C,nt,-13.3,25.5*,nt,nt
COCC#Cc1ccc2c(c1)O[C@H](CN(C)C)[C@H](C)CN([C@H](C)CO)S2(=O)=O,nt,-1.7,7.4,0.5[16.7 µM],9.8
CO[C@@H]1CN(C)C(=O)c2cc(NC(=O)c3ccccc3)ccc2OC[C@H](C)N(C(=O)C2CC2)C[C@@H]1C,nt,-7.5,95.5*,-6.9[16.7 µM],-4.4
COc1ccc(CCC(C)NCc2cc(OC)cc(OC)c2)cc1 (centres undefined),-15.7,-17.6,-1.6,-1.9,6.5
Cn1c2c(c(=O)n(C)c1=O)C(CC(=O)Nc1ccccc1)C(=O)N2 (centres undefined),-1.1,8.7,nt,-1.8,133.4*
C[C@@H]1CN([C@@H](C)CO)C(=O)Cc2cc(NC(=O)Nc3cccc4ccccc34)ccc2O[C@H]1CN(C)C,nt,4.3,21.3*,0.3[16.7 µM],2.9
CCCC#Cc1ccc2c(c1)O[C@@H](CN(C)C(=O)CN(C)C)[C@H](C)CN([C@@H](C)CO)S2(=O)=O,nt,-4.8,0.9,-5.4[16.7 µM],-10.6
COCC(=O)N1CC2(CN(Cc3nccs3)C2)c2c(n(C)c3cc(OC)ccc23)[C@H]1CO,nt,2.9,-0.6,nt,nt
Cc1cc(S(=O)(=O)NCC2CC2)c(Cl)cc1Cl,106.9*,9.5,-2.4,104.8*,9.7
COc1ccc(NC(=O)Nc2ccc3c(c2)C(=O)N([C@@H](C)CO)C[C@@H](C)[C@@H](CN(C)Cc2ccc4c(c2)OCO4)OCCCC[C@@H](C)O3)cc1,nt,7.1,34.1*,-0.9[16.7 µM],nt
O=S(=O)(NCCC1=CCCCC1)c1ccc(Br)cc1,-6.9,nt,119.3*,nt,-7.9
CCCN1[C@@H]2Cn3c(ccc(-c4ccc(F)cc4)c3=O)[C@H]1[C@@H](C(=O)NCCOC)[C@@H]2CO,nt,nt,?,nt,17.5
CCOc1ncnc2c1[nH]c1ccccc12,-10.9,-20.3,-6.4,-7.4,130.9*
C/C(N)=C(/C#N)C(=O)CSc1ccccc1F,-7.2,-4.6,5.7,nt,nt
COc1ccc(CNS(=O)(=O)c2cc(-c3cc(C)no3)ccc2C)cc1OC,3.3,-5.7,-0.4,6.1,-7.0
CC(C)[C@H](NC(=O)C1CC1)C(=O)N1CCC[C@H]1C(=O)NCCc1ccccc1Cl,nt,nt,28.9*,nt,nt
O=C(C[C@@H]1C[C@@H]2c3cc(NS(=O)(=O)c4ccccc4)ccc3O[C@@H]2[C@@H](CO)O1)NCC1CC1,nt,-0.9,-5.3,8.2[16.7 µM],-3.0
CN(c1ccc(Cl)cc1)c1cc(=O)n(C)c2ccccc12,1.7,-16.4,nt,-13.2,129.4*
COc1ccc(OCCn2c(NC(=O)c3ccco3)nc3ccccc32)cc1,-9.0,6.7,nt,7.2,5.1
SMILES,PvdQ inh,PGC1a acetyl inh,DENV2 CPE,miR122 inh,Statin myotox sup
C=CCNC(=O)[C@H]1[C@@H]2C(=O)O[C@@H](c3ccccc3)[C@@H](c3ccccc3)N2[C@@H](c2ccc(OCCO)cc2)[C@]12C(=O)N(C(=O)OCCOC)c1ccc(C#Cc3ccc(OC)cc3)cc12,nt,6.7,22.6*,nt,nt
COCC(=O)N1CC2(CCN(C(=O)NC(C)C)CC2)c2c(n(C)c3cc(OC)ccc23)[C@@H]1CO,nt,1.3,3.0,nt,nt
CN1[C@@H]2c3ccc(-c4ccncc4)c(=O)n3C[C@H]1[C@H](CO)[C@H]2C(=O)N1CCC(Cc2ccccc2)CC1,nt,nt,24.6*,nt,-30.1
C[C@H]1CN([C@@H](C)CO)C(=O)Cc2cc(NC(=O)c3ccncc3)ccc2O[C@@H]1CN(C)Cc1ccc(C(F)(F)F)cc1,nt,7.0,-3.3,-0.4[16.7 µM],40.7
C=CC(C)n1c(Br)nc2c1c(=O)[nH]c(=O)n2C (centres undefined),-10.0,9.0,nt,154.3*,nt
N#C/C(=C\c1c(F)cccc1Cl)S(=O)(=O)c1ccccn1,4.1,nt,10.5,nt,nt
COC(=O)C1(CC2CC(c3ccccc3)=NO2)CCN(C(=O)OC(C)(C)C)CC1 (centres undefined),-11.5,-1.1,-1.3,-0.6,-1.8
CCC(=O)N1CCC2(CC1)CN(C(=O)CN1CCOCC1)[C@H](CO)c1[nH]c3cc(OC)ccc3c12,nt,nt,40.3*,nt,nt
O=C(CSc1nc(C(F)(F)F)cc(=O)[nH]1)N1CCOCC1,-1.3,nt,-4.5,nt,nt
CCOC(=O)N(C)c1ccc(C(O)(C(F)(F)F)C(F)(F)F)cc1,-0.5,-28.6,nt,-0.3,71.5*
COc1ccc(C(=O)C(CN2CCOCC2)c2ccccc2)cc1 (centres undefined),19.3,32.3,-3.0,-10.5,6.7
CC(=O)NC(c1cc(Cl)c2ccccc2c1O)C(C)C (centres undefined),-4.4,nt,nt,9.7,8.6
CO[C@H]1CN(C)C(=O)c2cc(NC(=O)Nc3ccccc3)ccc2OC[C@H](C)N(C(C)=O)C[C@H]1C,nt,-12.0,65.5*,-10.8[16.7 µM],6.8
O=C(Nc1ccnn1C1CCN(CC(O)CO)CC1)C1CCCC1 (centres undefined),-6.7,-3.0,70.8*,0.9,-13.9
COc1ccc2c3c([nH]c2c1)[C@H](CO)N(C(=O)Nc1ccc(F)cc1)CC31CN(CC2CC2)C1,nt,-14.4,29.2*,nt,nt
C[C@H]1CN([C@@H](C)CO)C(=O)Cc2cc(NC(=O)Nc3cccc4ccccc34)ccc2O[C@@H]1CN(C)CC1CC1,nt,0.2,5.0,3.0[16.7 µM],12.8
Cc1[nH]c2ccccc2c1CC(=O)Nc1ccc(N(C)c2cccnc2)c(-c2ccc(F)c(F)c2)c1,nt,nt,83.5*,nt,nt
CO[C@H]1CN(C)C(=O)c2ccc(NS(=O)(=O)c3cccc(F)c3)cc2OC[C@H](C)N(C(=O)Cc2cccnc2)C[C@H]1C,nt,3.8,22.5*,nt,-2.8
CO[C@H]1CN(C)C(=O)c2ccc(NC(C)=O)cc2OC[C@@H](C)N(S(=O)(=O)c2cn(C)cn2)C[C@@H]1C,nt,0.4,25.9*,nt,7.4
C[C@@H]1CN([C@@H](C)CO)C(=O)c2cc(NC(=O)c3ccccc3)ccc2O[C@@H](C)CCCCO[C@H]1CN(C)Cc1ccc(C(F)(F)F)cc1,nt,3.1,48.6*,-8.7[16.7 µM],nt
COc1ccc(NC(=O)Nc2ccc3c(c2)C(=O)N([C@@H](C)CO)C[C@@H](C)[C@@H](CN(C)S(=O)(=O)c2ccc(OC)cc2)O3)cc1,nt,0.1,?,77.7[16.7 µM],-12.8
O=C(c1cccc(F)c1)N1CCCCN2[C@H](CO)[C@H](c3ccc(-c4ccncc4)cc3)[C@@H]2C1,nt,2.2,21.8*,11.5[16.7 µM],nt
Oc1ccc(Br)cc1CNc1cccc2cccnc12,2.1,nt,0.4,nt,82.7*
Nc1nnnn1NCc1cccc(OCc2ccccc2)c1,-13.0,-0.6,nt,3.0,104.2*
Cc1cc(C(=O)N2CCN(C/C=C/c3ccccc3)CC2)no1,-10.7,nt,nt,-3.5,4.8
O=C(NC[C@@H]1CC[C@H]2[C@H](CN2Cc2ccccc2F)O1)C1CCCCC1,nt,2.8,3.6,nt,nt
